# PubChem BioAssay AID463173 (ICCB-Longwood Screening Facility, Harvard Medical School, 2010)
# Hit rate of the full screen: of about 52,000 compounds, about 4,300 (8.3%) were called active. Cut-off read from the data, not from the text of the source: active = survival mostly below about 52% (no sharp cut-off); inactive = mostly above about 56%. The sample as a whole holds a higher share of actives than the screen did.
# System: DeltatarO mutant
# Assay: growth inhibition of S. aureus wild type versus tarO mutant, primary screen, teichoic acid synthesis inhibitors, RN4220, OD600 (AID 463173)
# Details: OD600, 18 h, hits give low values, screened at 18.75 µg/mL (by protocol)
row,Compound,survival
1,Cc1cccc(Nc2c(-c3ccsc3)nc3nc(C)cc(C)n23)c1,130% (inactive)
2,COc1ccc(NC(=O)CCS(=O)(=O)c2nc(-c3ccc4c(c3)OCO4)cc(C(F)(F)F)n2)cc1,103% (inactive)
3,COc1ccccc1CNc1ccc(-c2nc(C)no2)cc1[N+](=O)[O-],68% (inactive)
4,CCOC(=O)c1c(C)[nH]c(CCC(=O)NCCCN2CCN(c3ccccc3F)CC2)c1C,83% (inactive)
5,Cc1cccc(OCC(=O)Nc2ccc3nc(SCc4ccccc4)sc3c2)c1,112% (inactive)
6,Cc1ccc(-c2cc(C(F)F)n3ncc(C(=O)NCC4CCCO4)c3n2)cc1 (stereo unspecified),87% (inactive)
7,O=C1OC(C(=O)Nc2ccc(Cl)c(C(F)(F)F)c2)Cc2ccccc21 (stereo unspecified),55% (inactive)
8,Cc1noc(-c2ccc(-c3noc(-c4ccc(F)cc4)n3)cc2)n1,72% (inactive)
9,Cc1ccc(C(=O)N2C(C)CCCC2C)c(Cl)c1 (stereo unspecified),70% (inactive)
10,O=S(=O)(NCCc1nnc2ccc(SCc3ccccc3Cl)nn12)c1ccccc1,68% (active)
11,CCc1ccc(CNC(=O)CSc2c3c(nc4ccc(Cl)cc24)CCCC3)cc1,63% (inactive)
12,Cc1ccccc1NC(=O)c1c(NC(=O)c2ccccc2F)sc2c1CCC(C)C2 (stereo unspecified),63% (inactive)
13,COc1ccc(CC(=O)Nc2ccc3nc(Nc4cccc(Cl)c4)cc(C)c3c2)cc1OC,46% (active)
14,CCOc1ccccc1NC(=O)C1CCN(S(=O)(=O)c2cc(Br)cc3c2N(C(C)=O)CC3)CC1,69% (inactive)
15,COC(=O)c1ccc(Cn2c(SCc3cccc(C)c3)nc3ccncc32)cc1,83% (inactive)
16,COc1cccc(NC(=O)c2oc3ccccc3c2NC(=O)c2ccc(C(F)(F)F)cc2)c1,60% (inactive)
17,CN(C)c1cccc(C(=O)N2CCC(c3ccncc3)CC2)c1,88% (inactive)
18,CCn1ccc2cc(S(=O)(=O)N3CCC(C(=O)NCc4ccc(OC)cc4)CC3)ccc21,20% (active)
19,COc1ccc(NC(=O)Cn2c(SCc3ccc(C)cc3)nc3cccnc32)c(OC)c1,82% (inactive)
20,COc1ccc(CNC(=O)c2sc3nc[nH]c(=O)c3c2C)cc1,75% (inactive)
21,CCOc1cccc(C(=O)N2CCC(c3nc4ccccc4s3)CC2)c1,75% (inactive)

row,Compound,survival
1,CCc1ccccc1NC(=O)C1CCN(C2=NS(=O)(=O)C(c3ccc(C)c(C)c3)=C2C)CC1,80% (inactive)
2,COc1ccccc1/C=C/c1nc(C#N)c(NCc2ccccc2)o1,83% (inactive)
3,CCN(C(=O)c1ccc2c(c1)N(Cc1cccc(Cl)c1)C(=O)c1ccccc1S2=O)c1ccccc1 (stereo unspecified),32% (active)
4,Cc1ccc(C2C=C(c3ccc(Cl)cc3)Nc3nc(NC(=O)c4ccco4)nn32)cc1 (stereo unspecified),67% (inactive)
5,O=C(NCc1ccc2c(c1)OCO2)c1ccc2c(c1)N(Cc1ccccc1)C(=O)c1ccccc1S2=O (stereo unspecified),83% (inactive)
6,CCOC(=O)c1c(C)[nH]c(C)c1S(=O)(=O)N(C)CC(=O)N1CCN(c2cccc(C)c2C)CC1,84% (inactive)
7,Cc1ccc(C#N)c(SCC(=O)O)n1,91% (inactive)
8,CCOC(=O)c1ccc(N2C(=O)c3n[nH]c(C)c3C2c2ccc(C(C)(C)C)cc2)cc1 (stereo unspecified),87% (inactive)
9,Cc1ccc(NC(=O)c2oc3ccccc3c2NC(=O)C2CCCCC2)cc1,2% (active)
10,COc1ccc2cc(C(=O)NCc3ccc4c(c3)CCN4C(=O)c3ccc(F)cc3)[nH]c2c1,86% (inactive)
11,CC1=C(C(=O)Nc2ccc(C)cc2C)C(c2ccc([N+](=O)[O-])cc2)n2ncc(C(=O)Nc3ccc(F)cc3)c2N1 (stereo unspecified),101% (inactive)
12,Cc1nn(C(C)(C)C)c(OC(=O)c2c(F)cccc2F)c1Sc1ccccc1,127% (inactive)
13,CN(CCCNC(=O)c1cc2c(=O)n(C)c3ccccc3c2s1)Cc1ccccc1,94% (inactive)
14,CC1CCc2c(sc(NC(=O)COc3ccccc3C(C)(C)C)c2C#N)C1 (stereo unspecified),67% (inactive)
15,COc1ccc(-c2nnc(Nc3ccc(OCC(N)=O)cc3)c3ccccc23)cc1,69% (inactive)
16,CCc1ccc(S(=O)(=O)Nc2cc3c(C(=O)OCc4ccccc4)c(C)oc3c3ccccc23)cc1,60% (inactive)
17,CCc1nc2ccc(C(=O)NCCc3ccc(OC)cc3OC)cc2nc1CC,68% (inactive)
18,CCCSc1nc(=O)c2c(n1C)NC(=O)CC2c1cccc(F)c1F (stereo unspecified),54% (active)
19,Cc1cc(C(=O)Nc2ccccc2C(=O)O)c(C)o1,66% (inactive)
20,Cc1ccc2c(CC(=O)N(Cc3ccc(N(C)C)cc3)Cc3ccco3)coc2c1C,45% (active)
21,Cc1ccc2nc(/C(C#N)=C/c3ccccc3F)[nH]c2c1,31% (active)

row,Compound,survival
1,Cc1c(C(=O)N(C)C)sc2c1c(=O)n(-c1ccc(F)cc1)c(=O)n2Cc1ccccc1C#N,76% (inactive)
2,CCc1cccc(CC)c1NC(=O)Cn1nnc2sc(-c3ccccc3)cc2c1=O,49% (inactive)
3,Cn1cnc(S(=O)(=O)N2CCC(C(=O)N3CCN(c4cccc(C(F)(F)F)c4)CC3)CC2)c1,106% (inactive)
4,CCCCN(C)CC(O)Cn1cc(/C=C/C(=O)c2ccc(OCC)cc2)c2ccccc21 (stereo unspecified),6% (active)
5,COc1ccc(-c2cc(C(=O)Oc3ccc(C)cc3)c3cc(C)ccc3n2)cc1,22% (active)
6,N#Cc1ccc(NC(=O)C2Cc3ccccc3CN2S(=O)(=O)c2ccc(F)cc2)cc1 (stereo unspecified),54% (inactive)
7,C=CCc1ccccc1OCC(O)CN1CCN(c2ccccc2)CC1 (stereo unspecified),83% (inactive)
8,O=C(c1ccc2c(c1)CCN2S(=O)(=O)c1ccc(Cl)cc1)N1CCN(c2ccccc2)CC1,58% (inactive)
9,COc1cccc(C(=O)Nc2cccc(OCc3cc(=O)n4c5c(sc4n3)CCCC5)c2)c1,51% (active)
10,Cc1ccc(N2C(=O)[C@@H]3CSC(c4ccc(Cl)cc4)N3C2=O)cc1 (stereo partly specified),69% (inactive)
11,CN(C)S(=O)(=O)N(CC(=O)NCCSCc1cccc(Cl)c1)c1ccccc1,57% (inactive)
12,COc1ccc(N(C)C(=O)c2oc(=O)c3ccccc3c2-c2ccc(C)cc2)c(OC)c1,97% (inactive)
13,CCC(=O)Nc1ccccc1-c1nc2ccccc2n(Cc2cccc(Br)c2)c1=O,49% (inactive)
14,CCOc1cc(C(=O)Nc2ccncc2)cc(OCC)c1OCC,94% (inactive)
15,COc1ccccc1NC(=O)CSc1nc2ccccc2c2nc(-c3ccccc3)nn12,90% (inactive)
16,CCOc1ccc(CNS(=O)(=O)c2ccc3c(c2)CCCN3C(C)=O)cc1,93% (inactive)
17,Cc1ccc(NC(=O)CSc2nc3nccnc3c(=O)n2CCc2c[nH]c3ccccc23)cc1,82% (inactive)
18,CC(C)NC(=O)c1ccc2c(c1)nc1n2CCCCC1,91% (inactive)
19,COc1ccc(-n2nc3cc(C)c(NC(=O)c4ccc(-c5ccc(Br)cc5)o4)cc3n2)cc1,37% (active)
